# Results taken from PubChem BioAssay (NCATS).
# Records with an inconclusive call do not appear. A call without a number means that no potency is given here. The source made the active and inactive calls. Unless noted, calls come from the whole dose curve; as a rule, active = well fitted curve in the direction sought with a large enough effect; inconclusive = small, poorly fitted or top-dose-only effect, or another doubt; inactive = no such curve, though single readings can be large; an effect the other way counts as inactive or inconclusive.
# Columns and labels:
# [1] = qHTS for Inhibitors of the Functional Ribonucleoprotein Complex (vRNP) of Lassa (LASV) Arenavirus: Viability assay - alamar blue signal for LASV Primary Screen (AID 1347083; calls by dose curve; tested in HEK293 reporter line; note: potency is the fitted concentration of half-maximal effect; nearly all actives have a fitted effect of over 80% in size)
# [2] = Cytotoxicity counterscreen for inhibitors of SARS-CoV-2 cell entry (AID 1645845; calls by dose curve; note: nearly all actives have a fitted effect of over 50% in size)
# Summary of the method: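 48 h compound treatment (after 1 h preincubation), HEK293-ACE2 cells, 37 C/5% CO2; ATP luminescence endpoint; normalized to cell wells and media blanks.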
# [3] = Primary qHTS to identify inhibitors of SARS-CoV-2 cell entry (AID 1645846; calls by dose curve; note: nearly all actives have a fitted effect of over 45% in size); conditions: activity change, negative = inhibition: at 57.1 µM (top of the series) unless noted
# Summary of the method: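 Inhibition of spike-mediated entry was scored in human ACE2-transfected Expi293F cells. Particles were MLV-pseudotyped with Wuhan-Hu-1 S carrying a 19-aa C-terminal deletion; signal was luciferase after two days, scaled between spike PP and fusion-protein-free PP.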
# [4] = test system: CRL-7250; test: qHTS assay to identify novel small-molecules to repurpose for Merkel cell carcinoma treatment (AID 1296009); conditions: MCC and control cell lines, CellTiter-Glo viability, 72 h; series mostly up to 92 µM; note: nearly all actives have a fitted effect of over 60% in size
# Summary of the method: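 72 hr, 37 degree celsius; NPC 8-pt / MIPE 11-pt dose response; compound pinned in DMSO; CellTiter-Glo, 10 min RT, luminescence; normalized to no-cell and DMSO controls.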
# [5] = test system: Zika virus NS2B-NS3 protease (unlinked complex); test: Primary screen GU Rhodamine qHTS for Zika virus inhibitors: Unlinked NS2B-NS3 protease assay (AID 1347159); note: nearly all actives have a fitted effect of over 60% in size
# Summary of the method: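 Compounds, tested up to 114 microM, were incubated for 15 minutes with 25 nM unlinked NS2B-NS3 protease at pH 8.0. Cleavage of 1.5 microM Rhodamine110 substrate was then followed by fluorescence for 15 minutes.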
# [6] = test system: Zika virus NS2B-NS3 protease (linked construct); test: Primary screen NINDS Rhodamine qHTS for Zika virus inhibitors (AID 1347160); note: nearly all actives have a fitted effect of over 55% in size
# Summary of the method: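 Percent inhibition, normalized to uninhibited and enzyme-free controls, is fitted to a 4-parameter Hill equation. Fluorescence change comes from a 15-min cleavage of 1.5 microM bis-peptide Rhodamine110 substrate by 25 nM linked NS2B-NS3 at room temperature.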
# [7] = target: Cytochrome P450 2D6 (Homo sapiens) (UniProt P10635); test: Cytochrome P450 family 2 subfamily D member 6 (CYP2D6) small molecule antagonists: luciferase biochemical (cell-free) qHTS assay (AID 1645840; active = well fitted curve in the direction sought with a large enough effect in the repeat runs; an effect the other way counts as inactive or inconclusive; note: potency is the fitted concentration of half-maximal effect; nearly all actives have a fitted effect of over 55% in size)
# Sequence of Cytochrome P450 2D6 (Homo sapiens) (P10635 whole entry, looked up): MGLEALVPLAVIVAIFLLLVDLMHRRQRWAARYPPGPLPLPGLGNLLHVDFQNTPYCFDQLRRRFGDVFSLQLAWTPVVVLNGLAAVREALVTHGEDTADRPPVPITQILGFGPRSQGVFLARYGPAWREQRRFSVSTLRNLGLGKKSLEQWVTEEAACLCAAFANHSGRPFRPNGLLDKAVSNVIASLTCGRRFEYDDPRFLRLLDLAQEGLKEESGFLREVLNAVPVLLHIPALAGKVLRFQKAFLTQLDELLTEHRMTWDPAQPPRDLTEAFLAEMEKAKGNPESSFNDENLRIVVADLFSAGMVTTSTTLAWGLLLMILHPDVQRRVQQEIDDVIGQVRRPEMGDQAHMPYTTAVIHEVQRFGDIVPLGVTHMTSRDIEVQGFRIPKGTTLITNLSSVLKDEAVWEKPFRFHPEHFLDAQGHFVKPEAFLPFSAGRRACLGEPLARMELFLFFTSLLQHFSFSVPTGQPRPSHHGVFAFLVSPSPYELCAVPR
# Summary of the method: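 P450-Glo luminescent screen: recombinant CYP2D6 enzyme–proluciferin substrate mix preincubated with compound 10 min at room temperature, then NADPH regeneration added for 1 h at room temperature. Detection reagent added for 20 min; luciferin light read as relative luminescence units.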
# [8] = Primary qHTS for inhibitors of nuclear receptor binding SET domain protein 2 (NSD2) in an isogenic RCH-ACV NSD2 p.E1099K mutant (9B) (AID 1645876); note: potency is the fitted concentration of half-maximal effect; nearly all actives have a fitted effect of over 70% in size
# [9] = Primary qHTS for inhibitors of nuclear receptor binding SET domain protein 2 (NSD2) in an RCH-ACV wild type WT cells (2C) (AID 1645877); note: potency is the fitted concentration of half-maximal effect; nearly all actives have a fitted effect of over 70% in size
# [10] = target: Glutathione peroxidase 1 (Homo sapiens) (UniProt P07203); test: Primary qHTS Assay for Inhibitors of Recombinant Selenoprotein Glutathione Peroxidase 1 (GPX1) (AID 1845191); note: nearly all actives have a fitted effect of over 65% in size
# Sequence of Glutathione peroxidase 1 (Homo sapiens) (P07203 whole entry, looked up): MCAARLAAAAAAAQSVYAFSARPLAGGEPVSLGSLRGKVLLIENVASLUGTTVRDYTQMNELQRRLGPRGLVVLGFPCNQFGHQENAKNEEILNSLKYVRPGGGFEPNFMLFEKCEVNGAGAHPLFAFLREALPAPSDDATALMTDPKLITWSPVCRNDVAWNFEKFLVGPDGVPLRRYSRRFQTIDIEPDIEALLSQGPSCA
# Summary of the method: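 10 nM GPX1 + cpd, 30 min RT; start w/ 1 mM GSH, 0.5 mM cumene hydroperoxide, 0.5 mM NADPH, 100 nM GR, 0.01% BSA; buffer 50 mM Tris-HCl pH 7.5, 2 mM EDTA, 150 mM NaCl; Fl 340/450, 0 & 15 min.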
# [11] = target: Phospholipid hydroperoxide glutathione peroxidase GPX4 (Homo sapiens) (UniProt P36969); test: Primary qHTS Assay for Inhibitors of Recombinant Selenoprotein Glutathione Peroxidase 4 (GPX4) (AID 1845192); note: nearly all actives have a fitted effect of over 65% in size
# Sequence of Phospholipid hydroperoxide glutathione peroxidase GPX4 (Homo sapiens) (P36969 whole entry, looked up): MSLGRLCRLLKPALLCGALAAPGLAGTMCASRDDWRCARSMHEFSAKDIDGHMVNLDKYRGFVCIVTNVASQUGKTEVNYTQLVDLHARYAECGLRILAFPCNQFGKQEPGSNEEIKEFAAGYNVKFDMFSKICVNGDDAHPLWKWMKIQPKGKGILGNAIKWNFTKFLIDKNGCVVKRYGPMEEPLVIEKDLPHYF
# Summary of the method: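 NADPH consumption, followed by fluorescence at 340/450 nm between 0 and 15 min, reports GPX4 activity via coupled glutathione reductase (100 nM). Enzyme 200 nM was pre-exposed to compound 30 min; 0.5 mM cumene hydroperoxide and 1 mM GSH served as substrates.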
# [12] = target: Luciferin 4-monooxygenase (Photinus pyralis) (UniProt P08659); test: Primary firefly luciferase (FLuc) qHTS assay for identification of artifact compounds. (AID 1845220); conditions: outcome: dose series up to 54.1 µM unless noted; note: nearly all actives have a fitted effect of over 60% in size
# Summary of the method: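 Cell-free, 1536-well qHTS. Buffer pH 7.6 with 0.01% Tween-20 and 0.05% BSA; 10 uM D-luciferin, 10 uM ATP; 10 nM P. pyralis luciferase; luminescence after 5 min.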
# [13] = Primary fluorescence-based thiol-reactive (MSTI) qHTS assay for identification of artifact compounds. (AID 1845221);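 note: thiol-reactive compounds lower the probe fluorescence signal; nearly all actives have a fitted effect of over 65% in size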
# Summary of the method: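 In PBS pH 7.4 with 2% DMSO, each compound met 4 uM MSTI for one hour at ambient temperature, shielded from light, before fluorescence detection.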
# [14] = test system: Nanoluciferase (engineered Oplophorus gracilirostris luciferase); test: Primary Nanoluciferase (NLuc) qHTS assay for identification of artifact compounds. (AID 1845222)
# Summary of the method: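 Compounds are pinned into diluted (1:55) conditioned medium of NLuc-expressing S16 cells and held 15 min at room temperature protected from light. Nano-Glo substrate follows, and luminescence is read 5 min later.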
# [15] = Primary redox qHTS assay for identification of artifact compounds. (AID 1845223)
# Summary of the method: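 Amplex Red (25 uM) and HRP (250 mU/mL) in HBSS, with compounds for 15 min, then 250 uM DTT for 30 min, room temperature, dark. Fluorescence 525/598 nm read; normalized to DMSO and 10 uM DA3003; Hill fit.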
# [16] = test system: HeLa; test: Primary qHTS to identify gynecologic anti-cancer compounds using libraries of approved drugs and bioactive compounds (AID 1345084); conditions: Gynecologic cancer cell panel viability, ATPlite luminescence, 48 h; series mostly up to 57.5 µM; note: nearly all actives have a fitted effect of over 55% in size
# Summary of the method: (§1)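 Five-concentration response, 48 h; readout is ATP-driven luciferase luminescence.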
# [17] = test system: Tov-21-G; test: as above; conditions: Gynecologic cancer cell panel viability, ATPlite luminescence, 48 h; series mostly up to 57.5 µM
# Summary of the method: as §1
# [18] = P-glycoprotein substrates identified in KB-8-5-11 adenocarcinoma cell line, qHTS therapeutic library screen (AID 1346987); note: nearly all actives have a fitted effect of over 65% in size
# Summary of the method: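 Steps: plate 500 KB-8-5-11 cells/well in DMEM + 10% FCS (colchicine removed); pin compounds in dose-response; incubate 72 h, 37 degree C, 5% CO2; add CellTiter-Glo, 5 min; read luminescence.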
# [19] = target: Calcium and integrin-binding protein 1 (Homo sapiens) (UniProt Q99828); test: Primary qHTS for Identification of Calcium Integrin Binding Protein 1 (CIB1) Competitor (AID 1508620);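 note: GST tagged CIB1 binding a fluorescein labelled alphaIIb integrin peptide tracer; top concentration of the series differs between compounds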
# Sequence of Calcium and integrin-binding protein 1 (Homo sapiens) (Q99828 whole entry, looked up): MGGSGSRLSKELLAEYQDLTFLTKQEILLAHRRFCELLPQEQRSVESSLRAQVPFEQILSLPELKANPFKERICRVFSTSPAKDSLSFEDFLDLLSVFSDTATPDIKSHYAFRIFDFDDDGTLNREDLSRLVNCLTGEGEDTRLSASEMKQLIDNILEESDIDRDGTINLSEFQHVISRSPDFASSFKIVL
# Summary of the method: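 CIB1-GST (1 uM final) and compound incubated 15 min at room temperature before adding FITC-alphaIIb peptide tracer (100 nM final). Competition for binding read by fluorescence polarization (ex 480, em 540) after another 15 min at room temperature.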
# [20] = test system: JEG-3; test: Primary qHTS to identify gynecologic anti-cancer compounds using libraries of approved drugs and bioactive compounds (AID 1345084); conditions: Gynecologic cancer cell panel viability, ATPlite luminescence, 48 h; series mostly up to 57.5 µM; note: nearly all actives have a fitted effect of over 55% in size
# Summary of the method: as §1
# [21] = target: Alpha-galactosidase (Coffea arabica) (UniProt Q42656); test: Counterscreen for Glucocerebrosidase Inhibitors: qHTS Assay for Coffee Bean alpha-Galactosidase at pH 5.9 (AID 998)
# Sequence of Alpha-galactosidase (Coffea arabica) (Q42656 whole entry, looked up): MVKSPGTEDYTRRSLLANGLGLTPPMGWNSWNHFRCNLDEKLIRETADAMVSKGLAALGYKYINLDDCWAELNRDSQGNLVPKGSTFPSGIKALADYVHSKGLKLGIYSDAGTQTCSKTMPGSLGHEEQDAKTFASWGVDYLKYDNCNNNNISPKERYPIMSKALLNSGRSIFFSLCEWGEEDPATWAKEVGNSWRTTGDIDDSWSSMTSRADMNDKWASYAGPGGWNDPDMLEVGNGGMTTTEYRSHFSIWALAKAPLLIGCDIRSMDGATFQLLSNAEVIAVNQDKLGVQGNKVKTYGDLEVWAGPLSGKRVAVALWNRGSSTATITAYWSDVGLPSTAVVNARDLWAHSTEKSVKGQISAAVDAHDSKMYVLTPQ
# Summary of the method: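 Compounds were titrated from 0.7 nM to 77 uM against green coffee bean alpha-galactosidase (2 nM) using 80 uM fluorogenic 4-methylumbelliferyl substrate. After 20 min at room temperature, reactions were stopped at pH 10 and read by fluorescence.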
# [22] = Validation screen for inhibitors of Lassa infection (AID 463096; calls by dose curve)
# [23] = Inducers of the Endoplasmic Reticulum Stress Response (ERSR) in human glioma: Validation (AID 504836)
# Summary of the method: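 ERSR induction read as luciferase luminescence (Bright-Glo, 10 min at room temperature) in stably transfected human U87-MG glioma cells exposed to compounds for 16 h, using GRP78 as sensor.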
# [24] = target: Nuclear receptor subfamily 1 group I member 3 (Homo sapiens) (UniProt Q14994); test: Primary qHTS for antagonist of constitutive androstane receptor (CAR) against the NCATS DSHEA and TCM libraries (AID 1794836);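 note: HepG2 cells stably expressing hCAR with CYP2B6 luciferase reporter stimulated by CITCO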
# Sequence of Nuclear receptor subfamily 1 group I member 3 (Homo sapiens) (Q14994 whole entry, looked up): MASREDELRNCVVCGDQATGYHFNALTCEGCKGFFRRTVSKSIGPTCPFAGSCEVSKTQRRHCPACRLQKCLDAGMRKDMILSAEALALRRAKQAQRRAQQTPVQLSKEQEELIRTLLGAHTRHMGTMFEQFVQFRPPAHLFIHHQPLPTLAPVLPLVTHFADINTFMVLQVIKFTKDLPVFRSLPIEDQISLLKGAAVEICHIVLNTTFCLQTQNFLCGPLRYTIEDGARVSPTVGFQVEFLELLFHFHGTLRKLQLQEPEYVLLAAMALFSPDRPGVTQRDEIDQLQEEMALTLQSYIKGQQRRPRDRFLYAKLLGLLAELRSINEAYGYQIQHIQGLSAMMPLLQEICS
# Summary of the method: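 Antagonist mode: CAR reporter luminescence (ONE-Glo) in HepG2-CYP2B6-hCAR cells stimulated with 48 uM CITCO (final) over 24 h at 37 C, compounds titrated; viability read first by CellTiter-Fluor fluorescence.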
# [25] = KB-8-5-11 P-gp reporter qHTS against the NCATS DSHEA and TCM libraries (AID 1919977)
# Summary of the method: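 KB-8-5-11, 500 cells/well, DMEM/10% FBS without colchicine; 4 h attach; cpd titrations, 72 h, 37C/5% CO2; CellTiter-Glo, 30 min RT, luminescence.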
smiles,measurement,setting,value
CCCCCCCCCCCC1=C(O)C(=O)C=C(O)C1=O,Potency,[1],4.85 µM (active)
same,Potency,[2],inactive
same,Potency,[3],inactive
same,Potency,[4],inactive
CCCOc1ccn2c(C(C)=O)cc(-c3ccccc3S(C)(=O)=O)c2c1,Potency,[2],inactive
same,Potency,[3],inactive
same,Potency,[4],inactive
CO[C@@H]1COCC[C@@H]1N[C@@H]1CC[C@@](C(=O)N2CCc3ncc(C(F)(F)F)cc3C2)(C(C)C)C1,Potency,[2],inactive
same,Potency,[3],inactive
same,Potency,[4],inactive
CCNC1(C(N)=O)CCN(c2ncnc3c2nc(-c2ccccc2Cl)n3-c2ccc(Cl)cc2)CC1,Potency,[2],inactive
same,Potency,[4],inactive
CN(C(=O)CN1C(=O)COc2cc(Cl)c(Cl)cc21)[C@@H](CN1CCCC1)c1ccc(-c2cccc(C(N)=O)c2)cc1,Potency,[5],inactive
same,Potency,[6],inactive
same,Potency,[7],16.9 µM (active)
same,Potency,[8],8.17 µM (active)
same,Potency,[9],7.28 µM (active)
same,Potency,[10],inactive
same,Potency,[11],inactive
same,outcome,[12],inactive
same,Potency,[13],inactive
same,Potency,[14],inactive
same,Potency,[15],inactive
same,Potency,[16],inactive
same,Potency,[17],inactive
CC1=CC2/C=C(\C)CCC(O)C(O)C(O)CC(=O)C23C(=O)NC(CC(C)C)C3C1C (stereo not given),Potency,[18],inactive
same,Potency,[6],inactive
same,Potency,[19],inactive
same,Potency,[8],4.47 µM (active)
same,Potency,[9],3.17 µM (active)
same,Potency,[10],inactive
same,Potency,[11],inactive
same,outcome,[12],inactive [at 25.7 µM]
same,Potency,[13],inactive
same,Potency,[14],inactive
same,Potency,[16],inactive
same,Potency,[20],inactive
CNc1nc(C)nc(N[C@H]2CCC[C@@H](C(=O)NCc3ccc(C#N)cc3C(F)(F)F)C2)n1,Potency,[3],inactive
same,Potency,[4],inactive
CCCCOc1nc(N)c2c(n1)N(Cc1cccc(CN3CCCC3)c1)CC(=O)N2,"activity change, negative = inhibition",[3],-22.5%
same,Potency,[4],inactive
O=C(CCc1ccc(O)cc1)c1c(O)cc(O)cc1O,outcome,[21],inactive
same,Potency,[22],inactive
same,outcome,[23],inactive
same,Potency,[2],inactive
same,"activity change, negative = inhibition",[3],-19.9%
same,Potency,[4],inactive
N#Cc1cccc(-c2c[nH]c3ncnc(N4CCOCC4)c23)c1,Potency,[2],inactive
same,Potency,[3],inactive
same,Potency,[4],inactive
CS(=O)(=O)c1ccc(Oc2cc(F)cc(C#N)c2)c2c1[C@H](O)C(F)(F)C2,Potency,[2],inactive
same,Potency,[4],inactive
CC(C)=CCC(O)/C(C)=C/CO[C@@H]1O[C@H](CO)[C@@H](O)[C@H](O)[C@H]1O (stereo not given in full),Potency,[24],inactive
same,outcome,[25],inactive
same,Potency,[4],inactive
OC[C@H]1O[C@@H](Oc2cc(O)cc(/C=C/c3ccc(O)cc3)c2)[C@H](O)[C@@H](O)[C@@H]1O,Potency,[2],inactive
same,Potency,[3],inactive
same,Potency,[4],inactive
C=C1C(=O)OC(CCCCCCCC)C1C(=O)O (stereo not given),Potency,[2],inactive
same,Potency,[4],inactive
